Data: PubChem BioAssay AID2599 (Sanford-Burnham Center for Chemical Genomics, 2010)
Hit rate of the full screen: of about 330,000 compounds, about 5,800 (1.8%) were called active. This excerpt belongs to a sample that is enriched for actives. Values without a mark were called inactive.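 The calls were made as follows: active = inhibition above about 50% at the single tested dose (limit read from the data); inactive = the rest.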

Each molecule was assayed against Sentrin-specific protease 6 (Homo sapiens) (UniProt Q9GZR1) (assay: inhibition of human SENP6 catalytic domain – biochemical, luminescence, uHTS, primary screen (AID 2599;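 also: plate controls were DMSO wells with enzyme for no effect and DMSO wells lacking enzyme for full effect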)). Conditions: Recombinant SENP6 catalytic domain, aminoluciferin luminescence; at 10 µM; active compounds read high.
Chain of Sentrin-specific protease 6 (Homo sapiens) (Q9GZR1 628-1112 limits assumed): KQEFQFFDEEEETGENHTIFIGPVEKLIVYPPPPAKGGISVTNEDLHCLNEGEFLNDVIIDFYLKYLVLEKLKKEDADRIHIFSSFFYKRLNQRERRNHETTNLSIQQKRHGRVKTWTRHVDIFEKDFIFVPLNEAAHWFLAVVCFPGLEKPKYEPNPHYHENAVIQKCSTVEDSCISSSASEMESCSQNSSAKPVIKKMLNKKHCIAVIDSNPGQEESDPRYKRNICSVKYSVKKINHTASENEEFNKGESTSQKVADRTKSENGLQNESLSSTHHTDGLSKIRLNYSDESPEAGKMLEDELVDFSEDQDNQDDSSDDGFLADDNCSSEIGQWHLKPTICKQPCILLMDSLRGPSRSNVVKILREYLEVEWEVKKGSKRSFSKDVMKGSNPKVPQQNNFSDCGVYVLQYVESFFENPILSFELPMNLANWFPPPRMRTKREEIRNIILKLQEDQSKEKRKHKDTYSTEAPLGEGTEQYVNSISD

Row | SMILES | inhibition
1 | O=C(Nc1ccc(C2CC2(Cl)Cl)cc1)c1cccc([N+](=O)[O-])c1 (stereo not drawn) | 76.9% (active)
2 | CC(C)CN(Cc1c(O)ccc2c(=O)c(-c3ccccc3)coc12)CC(C)C | -12.1%
3 | c1ccc(C2CCC(N3CCC(N4CCCCC4)CC3)CC2)cc1 (stereo not drawn) | -12.6%
4 | O=[N+]([O-])c1ccc(C=Nc2ccc(Cl)cc2Cl)s1 | 57.5% (active)
5 | CC[N+](C)(CC)CCC[n+]1c(-c2ccccc2)c2cc(N)ccc2c2ccc(N)cc21 | 89.2% (active)
6 | OCCNc1nc(Nc2ccc(Cl)c(Cl)c2)nc2ccccc12 | 13.5%
7 | CN(c1ccccc1)S(=O)(=O)c1cc(C(=O)Nc2nc3ccccc3[nH]2)ccc1Cl | 0.946%
8 | Cn1c(-c2ccc(C(=O)c3ccccc3)s2)nc2ccccc21 | 68.7% (active)
9 | Cc1cc(C)c(C#N)c(SCC(=O)N(CC(C)C)C2CCS(=O)(=O)C2)n1 (stereo not drawn) | -11.7%
10 | Cc1nc2ccccc2c(-c2ccccc2)c1C(=O)c1ccccc1 | -18.6%
11 | Cc1cccc(Nc2nc3c(S(=O)(=O)c4ccccc4)nnn3c3ccccc23)c1C | -2.12%
12 | O=C1CSc2ccc(C(=O)NCc3ccccn3)cc2N1 | 0.274%
13 | CCOC(=O)c1ccc(NC(=O)c2cc(=O)[nH]c3ccccc23)cc1 | -1.31%
14 | COC(CNC(=O)Cn1ncc2ccsc2c1=O)OC | -0.866%
15 | Cc1cccc(NC(=O)/C=C/c2ccc3c(c2)OCO3)n1 | 82.7% (active)
16 | CCc1nn(CCCN2CCN(c3cccc(Cl)c3)CC2)c(=O)n1CCOc1ccccc1 | -12%
17 | O=C(NNS(=O)(=O)c1ccc(F)cc1)C1CCCCC1 | -3.19%
18 | Cc1noc(/C=C/c2ccco2)c1S(=O)(=O)N1CCC(C(=O)N2CCc3ccccc32)CC1 | -4.32%
19 | Cc1ccnc(NC(=O)c2ccoc2C)c1 | 88.3% (active)
20 | Cc1cnc(NC(=O)C2CCCC2)s1 | 8.65%
21 | Nc1ccc(-c2nnc(-c3ccc(-c4ccccc4)cc3)o2)cc1 | 53.4% (active)
22 | CCOc1ccc(-n2c(SCC(N)=O)nnc2-c2ccco2)cc1 | -12.9%
23 | CS(=O)(=O)N(CC(=O)NC1CCCC1)Cc1ccc(F)cc1 | -6.07%
24 | C=CCC(C(=O)c1ccccc1)[N+](C)(C)CC=C (stereo not drawn) | -7.76%
25 | Cc1nc(NC(=O)c2cccc(Cl)c2)sc1-c1csc(Nc2cccc(Cl)c2)n1 | 20%

Row | SMILES | inhibition
26 | O=C(Nc1ccc(Cl)cn1)c1ccc2c(c1)OCCO2 | 76.8% (active)
27 | O=C(c1ccc2nc(N3CCOCC3)sc2c1)N1CCN(c2ccc(Cl)cc2)CC1 | -6.6%
28 | COc1ccc(S(=O)(=O)N2CCOC23CCN(S(=O)(=O)c2ccc([N+](=O)[O-])cc2)CC3)cc1 | -0.227%
29 | COc1ccc(CCNC(=O)CS(=O)(=O)Cc2nc(-c3ccc(C)cc3)oc2C)cc1OC | 8.83%
30 | Cc1cc(NC(=O)COc2ccc([N+](=O)[O-])cc2)no1 | -2.83%
31 | Clc1ccc(-n2nnnc2-c2cnc(-c3ccccn3)nc2-c2cccs2)cc1 | 1.6%
32 | CN(C)c1ccc(NC(=O)CN2C3CCCC2CC(NC(=O)c2ccccc2)C3)cc1 (stereo not drawn) | -8.69%
33 | Cc1occc1C(=O)Nc1cccc(Cn2cccn2)c1 | -1.37%
34 | COc1ccc(C(=O)NC(=S)Nc2ccc(Cl)cn2)cc1OC | -0.015%
35 | O=c1ccc2cc(S(=O)(=O)Nc3ccccc3F)ccc2o1 | 16.4%
36 | COc1cccc(N2CC(NC(=O)c3ccc4ccccc4c3)CC2=O)c1 (stereo not drawn) | -9.84%
37 | CCOc1ccc(OCC)c(NC(=O)CCS(=O)(=O)c2ccc(C)cc2)c1 | -6.59%
38 | COc1ccc(N2CCN(C(=O)/C(C#N)=C/c3ccccc3)CC2)cc1 | 1.08%
39 | Cc1ccc2cc(/C=N/Nc3ccc(C(=O)O)cc3)c(Cl)nc2c1 | -25%
40 | COc1cc(NC(=O)COC(=O)c2ccc([N+](=O)[O-])s2)cc(OC)c1OC | 68.2% (active)
41 | CC1(C)CC(=O)C=C(NCCCN2CCCC2=O)C1 | 4.58%
42 | CCCCC(c1nnnn1CS(=O)(=O)c1ccc(C)cc1)N1CCC(C(N)=O)CC1 (stereo not drawn) | -48.9%
43 | C/C(=N\NC(=O)CNC(=O)C(c1ccccc1)c1ccccc1)c1ccc(C)cc1 | 7.95%
44 | O=C(c1cccs1)N1CCC(c2nc3ccccc3s2)CC1 | 5.91%
45 | Cc1c(C(C)CCCO)oc(=O)c2c1Oc1c(C)c(C(C)C[C@@H](C)O)oc(=O)c1C2 (stereo partly drawn) | 13.7%
46 | CC(C)C(=O)NCC(c1cccs1)S(=O)(=O)c1ccc(F)cc1 (stereo not drawn) | -1.5%
47 | Cc1cccc(NS(=O)(=O)c2cccc(C(=O)NNC(=O)c3ccccc3O)c2)c1 | 64.3% (active)
48 | CN(C)c1cc(-c2ccc(F)cc2)oc(=O)c1Cl | -8.53%
49 | Cc1cc2nc(-c3ccc(NC(=O)c4cccnc4)cc3)oc2cc1C | -15%
50 | CCc1ccc(C(=O)OCC(=O)NCC(F)(F)F)cc1 | -1.8%

Row | SMILES | inhibition
51 | CC1CN(S(=O)(=O)c2cccc(C(F)(F)F)c2)CN1C(=O)N1CCOCC1 (stereo not drawn) | -20.3%
52 | C=CCNC(=S)N1CCN(CCN=Cc2c(C)[nH]n(-c3ccc([N+](=O)[O-])cc3)c2=O)CC1 | 1.69%
53 | CSc1ccc(/C=N/NC(=O)c2cccc(Cl)c2)cc1 | 94.4% (active)
54 | OCC[C@H]1C[C@H](O)[C@@H](O)[C@]2(CCCCO2)O1 | -7.27%
55 | CCCc1ccc(OCC(O)CN2CCN(CCO)CC2)cc1 (stereo not drawn) | 5.43%
56 | COCn1c(COc2ccccc2)nc2ccccc21 | -7.24%
57 | Cc1ccc(S(=O)(=O)N2CCN(C(=O)CN3C(=O)NC(C)(c4ccc(Cl)cc4)C3=O)CC2)c(C)c1 (stereo not drawn) | -2.29%
58 | Cn1cc[n+](C)c1COc1ccc(C=O)cc1 | -1.65%
59 | COc1cccc(-c2nc3cc(C)ccc3o2)c1 | 97.8% (active)
60 | O=C(NCCS(=O)(=O)N1CCN(c2ccccc2)CC1)c1ccco1 | 6.25%
61 | COc1ccc(OCC(=O)Nc2ccc(NC(=O)c3ccco3)c(C)c2)cc1 | -34.6%
62 | CCOc1ccc(-c2nnc(-c3ccco3)o2)cc1 | 85% (active)
63 | Cc1coc2cc3oc(=O)c(CCC(=O)O)c(C)c3cc12 | 1.41%
64 | Oc1ccc(N=Cc2sc3ccccc3c2Cl)cc1 | 65.7% (active)
65 | O=C(Nc1ccncc1)c1cc2ccccc2o1 | 63.5% (active)
66 | O=C(C(=O)N1CCc2ccccc2C1)c1c[nH]c2ccccc12 | -7.83%
67 | O=C(N/N=C/c1ccc(Cl)c(Cl)c1)c1ccc2nc[nH]c2c1 | -7.64%
68 | CCOC(=O)CSC1=N/C(=C/c2ccc(-n3cncn3)cc2)C(=O)N1C(C)=O | 4.91%
69 | COc1cc2ccccc2cc1C(=O)Nc1nc(C)c(C(C)=O)s1 | 16.4%
70 | CC(=O)O[C@H]1c2ccccc2-c2ccccc2[C@@H]1OC(C)=O | 8.21%
71 | Cc1ccc(C(=O)N/C(=C/c2cccnc2)C(=O)O)cc1 | -4.97%
72 | CC(OC(=O)C1CC(=O)N(Cc2ccccc2)C1)C(=O)Nc1ccccc1[N+](=O)[O-] (stereo not drawn) | -19.9%
73 | COc1ccc2oc(C(=O)NCc3ccco3)c(C)c2c1 | -9.13%
74 | N#Cc1cccc(CSc2nnc(CCCO)n2-c2ccccc2)c1 | -0.983%
75 | Brc1ccc(-c2nnc(-c3ccccc3)o2)o1 | 67.5% (active)

Row | SMILES | inhibition
76 | O=C(COC(=O)c1ccccn1)NNC(=O)c1ccc(Br)cc1 | 6.84%
77 | Cc1c(C(N)=O)sc2ncn(CCOc3ccccc3)c(=O)c12 | -16.1%
78 | CCCCCCC12CCC(C(=O)O)(CC1)CC2 | -27.4%
79 | C/C(=N\NC(=S)Nc1ccc(C)cc1)c1cc2ccccc2o1 | -7.73%
80 | CCSC1=NCCN1S(=O)(=O)c1ccc(F)cc1 | -6.19%
81 | CCc1nc2sc3c(Cl)ncnc3c2c2c1CCCC2 | -2.17%
82 | O=C(Nc1ccc2c(c1)CCC2)c1cccc(S(=O)(=O)Nc2ccccc2Cl)c1 | 58.9% (active)
83 | C/C=C/c1ccc(OCC(O)CN2CCCCCCC2)c(OC)c1 (stereo not drawn) | 1.7%
84 | CCOC(=O)c1sc(NC(=O)c2sc(C)nc2C)nc1C | 15.3%
85 | CCC(CO)Oc1cc(NCc2ccccc2)c2ncn(C3CCCC3)c2c1 (stereo not drawn) | 1.75%
86 | Clc1ccc(Nc2nc(-c3cccs3)cs2)nc1 | 35.3%
87 | Cc1ccc(C(=O)CNc2ccc(F)cc2)cc1 | 6.04%
88 | O=C1CCC(=O)N1c1ccc(NCCc2ccccc2F)c([N+](=O)[O-])c1 | 11.8%
89 | COc1ccc2nc(Nc3nc4cc5c(cc4s3)OCCO5)sc2c1 | 70.8% (active)
90 | COc1ccc(C(=O)COC(=O)c2ccc([N+](=O)[O-])s2)cc1OC | 38.4%
91 | O=C(Nc1cccc(NC(=O)c2cccc(F)c2)c1)c1ccccc1 | -18.8%
92 | O=C(NCCS(=O)(=O)NCc1ccc(Cl)cc1)c1ccccc1 | -0.893%
93 | CC(NC(=O)C1CCC(CNc2c(N3CCOCC3)c(=O)c2=O)CC1)c1ccccc1 (stereo not drawn) | -0.949%
94 | Cc1ccc2nc(N3CCN(C(=O)c4ccco4)CC3)sc2c1 | -9.94%
95 | CCc1ccc(NC(=O)C(=O)NNC(=O)c2cccs2)cc1 | 85.8% (active)
96 | Cc1ccnc(-n2sc3ccccc3c2=O)n1 | 2.11%
97 | Fc1ccc(COc2cccc(-c3n[nH]c(=S)o3)c2)cc1 | -20.2%
98 | CNCC(O)c1ccc(O)c(O)c1 (stereo not drawn) | -10.1%
